Ba/F3 V617F tox: reduced viability of JAK2V617F-dependent Ba/F3 cells, primary screen, JAK2V617F inhibitor project, cell-based, Ba/F3 EpoR-JAK2V617F, luminescence | ATP luminescence | inhibition, % at 5.6 µM | 220,000 compounds, 1.1% hits;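 active = inhibition above the campaign mean plus 3 SD over all tested compounds, cut at about 24% in these data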;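 also: cytokine-independent growth of Ba/F3 cells driven by EpoR plus mutant JAK2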
aSyn 5UTR inh: MLPCN primary screen, SNCA 5' untranslated region; alpha-synuclein 5'UTR reporter, inhibitor activity; inhibition, % (tested at 7.5 µM); 300,000 compounds, 0.82% hits; AID 1813, 2009; in the data active = inhibition above about 60%;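 also: H4 neuroglioblastoma cells stably carrying SNCA 5'UTR luciferase fusion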
KLF5 inh: KLF5 expression inhibitors, primary screen, DLD-1 cells, luminescence | DLD-1 KLF5 promoter-luciferase reporter | inhibition, % at 5 µM | 290,000 compounds, 0.23% hits | AID 1700, 2009;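 active = inhibition above a per-plate limit of that plate's mean compound inhibition plus 3 SD, cut at about 60% in these data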;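 also: higher means less KLF5 promoter-driven luciferase light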
IEC-6 tox: cytotoxicity in IEC-6 intestinal epithelial cells, primary screen, cytotoxicity control for KLF5 inhibitor project, cell-based, luminescence | IEC-6 cytotoxicity, luminescence viability | inhibition, % at 5 µM | 290,000 compounds, 0.78% hits | AID 1825, 2009; in the data active = inhibition above about 22%
BaF3 parental: parental Ba/F3 cell viability inhibition, counter-screen for JAK2V617F inhibitor project, murine pro-B, CellTiter-Glo luminescence | AID 1486, 2009 | inhibition, % at 5.6 µM | 220,000 compounds, 1.1% hits | CellTiter-Glo ATP luminescence;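 active = inhibition above a per-campaign cutoff, the mean inhibition of all tested compounds plus 3 SD, cut at about 27% in these data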
APP transl inh: inhibitors of APP translation via 5'UTR reporter, primary screen, APP 5'UTR luciferase, SH-SY5Y cells. AID 1285, 2008. 190,000 compounds, 0.82% hits. inhibition, % at 2 µM. SH-SY5Y APP 5'UTR-luciferase reporter, luminescence;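 active = inhibition above a set limit, derived from the sample mean plus 3 SD, cut at about 45% in these data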
Hits are given with their value. In the library only some 2.2% were active in any assay of this set; here they are far more common.

For COc1ccc(-n2c(C)cc(C3=NNC(=NC4CC4)SC3)c2C)cc1 the results were Ba/F3 V617F tox inactive, KLF5 inh inactive, IEC-6 tox inactive, BaF3 parental inactive and APP transl inh inactive.
CCCC(=O)NC(c1ccc(OC)c(OC)c1)c1cc(Cl)c2cccnc2c1O (stereo not drawn) was read as Ba/F3 V617F tox inactive, aSyn 5UTR inh inactive, KLF5 inh inactive, IEC-6 tox inactive, BaF3 parental inactive and APP transl inh 53.2.
`COc1ccc(C(Nc2ccc(S(=O)(=O)NCC3CCCO3)cc2)C(=O)NC(C)(C)C)cc1OC` (stereo not drawn) gave Ba/F3 V617F tox inactive, aSyn 5UTR inh inactive, KLF5 inh inactive, IEC-6 tox inactive, BaF3 parental inactive and APP transl inh inactive.
For CC1(C)CC(=O)C(N=Nc2ccc(OC(F)F)cc2)=C(O)C1 the results were Ba/F3 V617F tox inactive, aSyn 5UTR inh inactive, KLF5 inh inactive, IEC-6 tox inactive, BaF3 parental inactive and APP transl inh inactive.
COc1cc(NC(=O)c2ccccn2)cc(OC)c1OC was read as Ba/F3 V617F tox inactive, aSyn 5UTR inh inactive, KLF5 inh inactive, IEC-6 tox inactive, BaF3 parental inactive and APP transl inh inactive.
CC#CC[N+](C)(C)CCCCCCCCCC was read as Ba/F3 V617F tox 95, aSyn 5UTR inh inactive, KLF5 inh inactive, IEC-6 tox inactive and BaF3 parental 79.
CCCCC#Cc1ccc2c(c1)COc1c3ccccc3nn1-2 was read as aSyn 5UTR inh inactive.
`CCOc1ccccc1C(=O)N(CCC(=O)OC)c1ccccn1` gave Ba/F3 V617F tox inactive, aSyn 5UTR inh inactive, KLF5 inh inactive, IEC-6 tox inactive, BaF3 parental inactive and APP transl inh inactive.
For COc1cnc(-c2ccccn2)nc1Oc1ccccc1 the results were Ba/F3 V617F tox inactive, aSyn 5UTR inh inactive, KLF5 inh inactive, IEC-6 tox inactive, BaF3 parental inactive and APP transl inh inactive.
For COc1ccc(NC(C)=O)cc1NC(=O)C1CCN(C(=O)Nc2ccccc2)CC1 the results were aSyn 5UTR inh inactive.
Screening Cc1nc2ccccc2c(=O)n1/N=C/c1ccccc1 returned Ba/F3 V617F tox inactive, aSyn 5UTR inh inactive, KLF5 inh inactive, IEC-6 tox inactive, BaF3 parental inactive and APP transl inh inactive.
`Cc1[nH]c2ccccc2c1/C=C/c1cc[n+](C)cc1` gave Ba/F3 V617F tox 85, aSyn 5UTR inh inactive, KLF5 inh inactive, IEC-6 tox inactive, BaF3 parental 77 and APP transl inh inactive.
CCOc1ccc(-n2c(-c3ccccc3)c[n+]3c2CCC3)cc1 was read as Ba/F3 V617F tox 79, aSyn 5UTR inh inactive, KLF5 inh inactive, IEC-6 tox inactive, BaF3 parental 68 and APP transl inh inactive.
For COc1cc(OC)cc(C(=O)N2CCN(C(=O)c3ccc(OC)c(OC)c3)CC2)c1 the results were Ba/F3 V617F tox inactive, aSyn 5UTR inh inactive, KLF5 inh inactive, IEC-6 tox inactive, BaF3 parental inactive and APP transl inh inactive.
Screening COc1ccc(-c2noc(CNC(=O)c3ccoc3C)n2)cc1OC returned aSyn 5UTR inh inactive, KLF5 inh inactive and IEC-6 tox inactive.
C=CCn1c(C)cc(C2=NNC(=NC(C)(C)C)SC2)c1C was read as Ba/F3 V617F tox inactive, aSyn 5UTR inh 89, KLF5 inh inactive, IEC-6 tox inactive, BaF3 parental inactive and APP transl inh inactive.
CCOC(=O)c1sc(NC(=O)c2cccc(S(=O)(=O)N3c4ccccc4CC3C)c2)cc1C (stereo not drawn) was read as Ba/F3 V617F tox inactive, aSyn 5UTR inh 80, KLF5 inh inactive, IEC-6 tox inactive, BaF3 parental inactive and APP transl inh inactive.
For COc1cccc(/C=N/N2CCN(c3ccncc3S(=O)(=O)N3CCCCC3)CC2)c1 the results were Ba/F3 V617F tox inactive, aSyn 5UTR inh inactive, KLF5 inh inactive, IEC-6 tox inactive, BaF3 parental inactive and APP transl inh inactive.
Screening CN(C)c1ccc(-c2n(C)c3ccccc3[n+]2C)cc1 returned Ba/F3 V617F tox 91, aSyn 5UTR inh inactive, KLF5 inh inactive, IEC-6 tox inactive and BaF3 parental 71.
For CCCCOc1ccc(CN=C(N)N)cc1Cl the results were Ba/F3 V617F tox inactive, aSyn 5UTR inh inactive, KLF5 inh inactive, IEC-6 tox inactive and BaF3 parental 35.
Screening N/C(=N\OC(=O)c1ccc([N+](=O)[O-])cc1Cl)c1ccccn1 returned aSyn 5UTR inh 69, KLF5 inh 65 and IEC-6 tox inactive.
For Cc1ccc(-n2c(-c3ccccc3)c[nH]c2=S)cc1 the results were Ba/F3 V617F tox inactive, aSyn 5UTR inh inactive, KLF5 inh inactive, IEC-6 tox inactive, BaF3 parental inactive and APP transl inh inactive.
`O=C(C[n+]1cc(-c2ccc(F)cc2)n2c1CCC2)c1cccs1` gave Ba/F3 V617F tox inactive, aSyn 5UTR inh inactive, KLF5 inh inactive, IEC-6 tox inactive and BaF3 parental 29.
For CC1(C)Cc2nc(-c3ccccc3)nc(SCC(O)CO)c2CO1 (stereo not drawn) the results were Ba/F3 V617F tox inactive, aSyn 5UTR inh inactive, KLF5 inh inactive, IEC-6 tox inactive and BaF3 parental 61.
Screening O=C(Cn1ncc(Cl)c(Cl)c1=O)NCC1CCCCC1 returned Ba/F3 V617F tox inactive, KLF5 inh inactive, IEC-6 tox inactive, BaF3 parental inactive and APP transl inh 97.
For CC[N+](CC)(CC#Cc1ccccc1)CC(=O)c1ccc(Cl)cc1 the results were Ba/F3 V617F tox inactive, aSyn 5UTR inh inactive, KLF5 inh inactive, IEC-6 tox inactive, BaF3 parental inactive and APP transl inh inactive.
Screening OCCNc1cnc2ccccc2n1 returned Ba/F3 V617F tox inactive, aSyn 5UTR inh inactive, KLF5 inh inactive, IEC-6 tox inactive, BaF3 parental inactive and APP transl inh 49.
`COC(=O)[C@H](C)NC(=O)NCc1ccccc1` gave Ba/F3 V617F tox inactive, aSyn 5UTR inh inactive, KLF5 inh inactive, IEC-6 tox inactive and BaF3 parental inactive.
For CCOC(=O)c1c(C)[nH]c(C)c1S(=O)(=O)NCC1CCN(Cc2ccccc2OC)CC1 the results were aSyn 5UTR inh inactive, KLF5 inh inactive and IEC-6 tox inactive.
`Cc1ccc(-n2c(N)c(C(=O)Nc3c(C)n(C)n(-c4ccccc4)c3=O)c3nc4ccccc4nc32)cc1C` gave Ba/F3 V617F tox inactive, aSyn 5UTR inh 74, KLF5 inh inactive, IEC-6 tox inactive, BaF3 parental inactive and APP transl inh inactive.
`O=C(NN=C1CCCC1)c1n[nH]c2c1CCC2` gave Ba/F3 V617F tox inactive, aSyn 5UTR inh inactive, KLF5 inh inactive, IEC-6 tox inactive, BaF3 parental inactive and APP transl inh 94.
`CS(=O)(=O)c1nc(-c2ccc(Br)cc2)cc(-c2ccccc2)c1C#N` gave Ba/F3 V617F tox inactive, aSyn 5UTR inh inactive, KLF5 inh inactive, IEC-6 tox inactive, BaF3 parental inactive and APP transl inh inactive.
`O=C(O)c1ccccc1N=Cc1c(O)n(-c2nccs2)c(=O)c2ccccc12` gave Ba/F3 V617F tox inactive, aSyn 5UTR inh inactive, KLF5 inh inactive, IEC-6 tox inactive and BaF3 parental inactive.
Screening CC1(C)Cc2nc(-c3ccccc3)nc(SCC(=O)N3CCOCC3)c2CO1 returned aSyn 5UTR inh inactive, KLF5 inh inactive and IEC-6 tox inactive.

From PubChem BioAssay
